An excerpt weighted towards active compounds, which were near 2.4% of everything screened.
TMEM16A act – mouse TMEM16A channel activation, primary screen; Q8BHY3; HEK293 TMEM16A/YFP-H148Q/I152L, iodide quench fluorescence; hits give low values; B-score at 10 µM; hit rate 0.3% among 340,000; AID 623877;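 active = fluorescence-ratio B-score plate-corrected deviation score at least 3 library SD below zero, with starting fluorescence score within 5 deviations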;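 also: channel opened by trigger with iodide after compound preincubation; score built on the fluorescence ratio of max minus min over baseline; more negative score means more quench and so TMEM16A activation or potentiation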
NOD2 RIPK2 PPI – inhibitors of human NOD2-RIPK2 interaction; O43353; CHO BLA complementation NOD2-RIPK2, CCF4 ratio; inhibition, % at 4.98 µM; hit rate 0.38% among 360,000; AID 624267; in the data active = inhibition above about 21%
TLR4 MyD88 comp – inhibitors of human TLR4-MyD88 binding; O00206+Q99836; inhibition, % at 8.4 µM; hit rate 0.18% among 200,000; HeLa CL3-4 TLR4/MyD88 BLA complementation, FRET ratio; in the data active = inhibition above about 25%
HTR2A ag – mouse HTR2A agonism via beta-arrestin recruitment; P35363; CHO-K1 mHTR2A beta-arrestin complementation, luminescence; percent of 30 µM serotonin response; activation, % at 7.6 µM; hit rate 0.66% among 360,000; AID 624169;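 active = activation above a run cutoff, the mean activation of all tested compounds plus 3 SD, cut at about 14% in these data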
TLR9-MyD88 block – blocks human TLR9 binding to MyD88. Q9NR96+Q99836. CHO BLA complementation TLR9-MyD88, CCF4 FRET ratio. inhibition, % at 4.98 µM. hit rate 0.21% among 340,000. AID 504734;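 active = inhibition above the mean over all tested compounds plus 3 SD, cut at about 21% in these data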
ANO1 block – mouse TMEM16A channel inhibition, primary screen; HEK293 TMEM16A/YFP iodide influx fluorescence, ionomycin; normalized B-score (activity score, 25-100; higher = stronger inhibition) at 10 µM; hit rate 1.2% among 310,000; AID 588511;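 active = ratio plate-corrected score three or more library SD toward inhibition, starting fluorescence score within five deviations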;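 also: score derived from kinetic fluorescence span divided by baseline fluorescence per well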
Numbers stand for hits; . = inactive; / = no result shown.

SMILES	TMEM16A act	NOD2 RIPK2 PPI	TLR4 MyD88 comp	HTR2A ag	TLR9-MyD88 block	ANO1 block
Cc1c(NS(=O)(=O)c2ccc3c(c2)OCCO3)cccc1-c1nc2cccnc2s1	.	.	.	.	.	25
COc1cc(/C=N/NC(=S)NC2CC3CC2C2C=CCC32)ccc1O (configuration not stated)	.	.	/	.	.	100
Cc1cn2c(N)c(C=C3C=C(Cl)C(=O)C(Cl)=C3)c(=O)nc2s1	-6.8	.	.	.	.	/
O=C(CSc1nc2c(cnn2-c2ccc(F)cc2)c(=O)[nH]1)N1CCOCC1	.	.	.	.	.	.
CCCCC(=O)OCC(=O)N1N=C(c2c[nH]c3ccccc23)C(O)C1c1ccc(OC)cc1 (configuration not stated)	.	.	/	.	.	25
C=C(C)CSc1nnc2[nH]c(=O)cc(N)n12	-6.4	.	.	.	.	.
O=C(Nc1ccccc1)C1CC(=O)N(C2CCCCC2)C1 (configuration not stated)	-7.7	.	.	.	.	.
CN(CC(=O)NCc1ccc(F)cc1)CC(=O)Nc1ccc(Cl)c(C(F)(F)F)c1	.	.	/	.	.	100
COc1ccc(N2C(=O)CSC2c2ccc(F)c(F)c2)cc1 (configuration not stated)	-8.5	.	/	.	.	.
CC1CC(C)(C)NCCNC(C)CC(C)(C)NCCN1 (configuration not stated)	.	.	.	.	.	.
O=C(COc1ccc([N+](=O)[O-])cc1)Nc1ccc2[nH]c(=O)[nH]c2c1	.	.	/	.	.	.
CCOc1ccc(NS(=O)(=O)c2cc3c(cc2C)N(C)CCO3)cc1	-9	.	/	.	.	.
COc1cc(C(=O)OCC(=O)NC(=O)NC2CCCCC2)cc(Cl)c1OC	.	.	/	.	.	.
COc1ccc(Cl)cc1NS(=O)(=O)c1cccc(C(=O)NCC(c2ccco2)N(C)C)c1 (configuration not stated)	.	.	/	.	.	.
COc1cc(C(=O)NCCCN(C)C)ccc1OCC(=O)Nc1cccc(C(F)(F)F)c1	.	.	.	.	/	.
COc1ccc(CN2CCC(=O)N([C@H](CO)c3ccccc3)CC2)cc1	-11	.	/	.	.	.
COc1ccc(C2C=C(c3ccc(Br)cc3)Nc3nc(N4C(=O)CCC4=O)nn32)cc1 (configuration not stated)	.	.	.	.	.	.
O=C(O)c1ccccc1N=Nc1ccc(O)cc1	.	.	/	19.4	.	.
COc1ccc(C(=O)CCc2ccccc2)c(O)c1	.	.	/	.	.	.
O=C1NC2(CCCCC2)N=C1c1ccc(Br)cc1	.	.	.	.	.	.
CSc1ccccc1NC(=O)c1ccncc1	.	.	.	.	.	.
Cc1ccc(OC/C(O)=C(\C#N)c2nc3ccccc3s2)cc1	.	.	.	.	.	100
CCSc1nnc(NC(=O)C(CC)(C(F)(F)F)C(F)(F)F)s1	.	.	.	.	.	100
Cc1cccc(CSC(Nc2ccc(F)cc2)=C(C#N)C#N)c1	.	.	.	.	.	100
CC1CCCN(S(=O)(=O)c2cccc(C(=O)NCC3CCCO3)c2)C1 (configuration not stated)	.	.	/	.	.	/
SMILES	TMEM16A act	NOD2 RIPK2 PPI	TLR4 MyD88 comp	HTR2A ag	TLR9-MyD88 block	ANO1 block
CCn1c(=O)c(C(=O)CN2CCN(S(=O)(=O)c3ccccc3)CC2)c(N)n(Cc2ccccc2)c1=O	.	.	.	.	.	.
COc1ccc(S(=O)(=O)Nc2ccc(Cc3ccncc3)cc2)cc1OC	.	.	/	.	.	25
COc1ccc(OCC(=O)N2CCc3c([nH]c4ccccc34)C2c2ccccn2)cc1 (configuration not stated)	.	.	.	.	.	.
Cc1ccc2c(c1)OC(c1ccc3c(c1)OCCO3)CC2=O (configuration not stated)	.	.	/	.	.	.
Cc1cccc(-c2nnc(SCc3ccccc3)o2)c1	.	.	.	.	.	.
Cc1cc(/C=N/n2c(COc3ccccc3C)nc3ccccc3c2=O)c(O)c([N+](=O)[O-])c1	.	.	.	.	.	100
COc1ccc(CN(C)C(=O)CCN(c2ccccc2)S(=O)(=O)c2ccc(C)cc2)c(OC)c1	.	.	/	.	.	25
OC[C@@H](O)[C@@H](O)CO	.	.	/	.	.	.
CC[C@H](C)/C=C(C)/C=C/C(=O)Cc1cc(O)c(C)c(O)c1C=O	-12.8	.	/	.	.	.
CCc1ccccc1NC(=O)CC1S/C(=N\c2nccs2)N(CC)C1=O (configuration not stated)	.	.	.	.	.	.
COc1ccc(S(=O)(=O)N2CCN(C(=O)c3cc4c(s3)CCCC4)CC2)cc1	-34	.	/	.	.	/
Cc1ccc(S(=O)(=O)c2c(C)nn(C(C)(C)C)c2OC(=O)CC(C)C)cc1	.	.	.	.	.	.
Cn1cnc(C(=O)NC2CCN(C(=O)OC(C)(C)C)CC2)c1C(=O)NC1CCN(C(=O)OC(C)(C)C)CC1	.	.	/	.	.	/
N#CC(C#N)=C(Nc1ccc(F)cc1)SCc1cccc(Br)c1	.	.	.	.	.	100
CC(C)N(C(=O)COC(=O)c1cccnc1Cl)c1ccccc1	.	.	/	.	.	/
O=S(=O)(N/N=C\c1ccc2c(c1)OCO2)c1ccccc1	.	.	/	.	.	.
COc1ccc(N(CC(=O)N/N=C/c2ccccc2OC)S(=O)(=O)c2ccccc2)cc1	.	.	/	.	.	.
O=C(COC(=O)CC(c1ccccc1)c1ccccc1)Nc1cccc(F)c1	.	.	.	.	.	.
COC(=O)C(C(=O)OC)C(C)C(C(=O)OC)C(=O)OC	-18	.	.	.	.	.
O=c1c2ccccc2ncn1CCCOc1ccccc1[N+](=O)[O-]	.	.	.	.	.	25
Cc1cccc(Sc2c(C=O)c3ccccc3n2C)c1	.	.	.	.	.	25
CC(=O)NCCOc1nc(N2CCCCC2)nc(N2CCCCC2)n1	-7	.	.	.	.	.
Cc1onc(-c2ccccc2)c1C(=O)Nc1ncc([N+](=O)[O-])s1	.	.	/	.	.	100
CC(=O)N1CCN=C1SCc1ccccc1F	.	.	.	.	.	.
Cc1ccccc1Nc1nc(Nc2ccccc2C)nc(SC2=NCCS2)n1	.	.	.	.	.	25
COc1cccc(CN(C)C(=O)c2ccc(OCC(=O)Nc3cccc(C(F)(F)F)c3)c(OC)c2)c1	.	.	/	.	.	100
Cc1cccc(-c2nnnn2-c2cccc(C)c2)c1	.	.	.	.	.	.
Cc1ccc(C2=NN(Cc3nnc(-c4ccccc4)o3)C(=O)SC2)cc1	.	.	.	.	.	25
COc1ccc(NC(=O)/C(Cl)=C(/Cl)S(=O)(=O)Cc2ccc(C)cc2)cn1	.	75	.	.	27	/
N#Cc1c(F)cccc1NCc1cccnc1	.	.	/	.	.	.

Assay outcomes: PubChem BioAssay, several laboratories
